From PubChem
TDP1 cell noCPT – qHTS for Inhibitors of human tyrosyl-DNA phosphodiesterase 1 (TDP1): qHTS in cells in absence of CPT | DT40 Tdp1-/- hTDP1 cells, no CPT, ATP luminescence, 48 h | 420,000 tested, 15% active | Potency, µM (series often up to 46.2 µM), actives largely listed as inhibitors; further: nearly all actives have a fitted effect of over 55% in size
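Seeded 400 DT40-hTDP1 cells/well (vehicle DMSO, no 20 nM CPT); pinned compounds; ≥48 hr at 37 °C; CellTiter-Glo luminescence as viability measure.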
HepG2 tox – kills HepG2 cells in TGF-b inhibitor counter-screen | HepG2 CAGA-GFP viability, ATP luminescence, 18 h | Potency, µM (top dose mostly 46.1 µM), most hits filed as cytotoxic | AID 588856 | 410,000 tested, 0.76% active
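CellTiter-Glo luminescence gave cytotoxicity after 18 hours at 37 degrees C. The cells were HepG2 CAGA-GFP in 1% FBS DMEM, stimulated with 500 pg/mL TGF-beta after compound addition. %Activity was normalised to no-cell wells (complete cell-killing) and DMSO (no toxicity), and curves were fitted and classified.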
TGFb inhibitor – TGF-b pathway inhibition; 410,000 tested, 1.2% active; Potency, µM (top dose mostly 46.1 µM), hits mostly inhibitors; HepG2 CAGA-GFP TGF-b/SMAD3 reporter, GFP fluorescence, 18 h; TGF-beta stimulated, 500 pg/mL final; further: nearly all actives have a fitted effect of over 65% in size
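HEPG2 CAGA-GFP reporter cells (1000/well, DMEM with 1% FBS) received compounds, then recombinant TGF-beta at 500 pg/mL final for 18 hours at 37 degrees C. Per-cell GFP summed per well was normalised to unstimulated and stimulated DMSO controls before curve fitting.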
ATXN2 expr inh – reduces ATXN2 reporter expression in HEK-293 cells | HEK-293 ATXN2-luciferase reporter, luminescence, 24 h | Potency, µM (top dose mostly 57 µM), hits mostly inhibitors | 360,000 tested, 0.72% active; further: nearly all actives have a fitted effect of over 55% in size
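ATXN2-luciferase reporter cells (luciferase flanked by upstream and downstream ATXN2 gene portions) were treated 24 h at 37 °C with compounds at up to 57 uM. SteadyGlo luminescence gave expression; GF-AFC fluorescence gave viability.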
TDP1 cell CPT – DT40-hTDP1 cell growth loss with CPT. chicken DT40 Tdp1-/-;hTDP1 cells + 20 nM CPT, ATP luminescence, 48 h. Potency, µM (top dose mostly 46.2 µM), hits mostly inhibitors. 420,000 tested, 12% active; further: nearly all actives have a fitted effect of over 55% in size
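Chicken DT40 Tdp1-/- cells complemented with human TDP1, 400 cells/well, exposed to compounds plus 20 nM camptothecin for at least 48 h at 37 C; viability read as ATP content by CellTiter-Glo luminescence.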
ATXN viability – viability counter-screen for ATXN expression inhibitors. S2 cells (HEK-293 line with an ATXN2-luciferase reporter) viability, CellTiter-Fluor protease fluorescence, 24 h. 400,000 tested, 0.49% active. Potency, µM (doses to about 56.7 µM), hits mostly cytotoxic; further: nearly all actives have a fitted effect of over 40% in size
Hits are given with their value; . = inactive; ? = inconclusive; / = not tested or not shown. Most compounds without a hit are left out; they make up all but 17% or so of the library. The call rests on the fitted dose curve; in most records, active means well fitted curve in the direction sought with a large enough effect; inconclusive means small, poorly fitted or top-dose-only effect, or another doubt; inactive means no such curve, though single readings can be large; an effect the other way counts as inactive or inconclusive.

SMILES	TDP1 cell noCPT	HepG2 tox	TGFb inhibitor	ATXN2 expr inh	TDP1 cell CPT	ATXN viability
COC(=O)CCC(C)C1CCC2C3CCC4CC(O)CCC4(C)C3CC(O)C12C (stereo unspecified)	21µM	.	?	?	13µM	?
O=c1nc2n(-c3ccccc3F)c3ccccc3cc-2c(=O)[nH]1	?	.	.	.	?	/
CCC(CO)Oc1cc(NC(=O)c2ccc(OC)cc2)c2ncn(C(C)C)c2c1 (stereo unspecified)	?	.	.	.	18.4µM	.
Cc1ccc(C(C)C)c(OCc2ccc(C(=O)N/N=C/c3cccc(O)c3O)cc2)c1	5.2µM	.	?	3µM	3.7µM	.
CCN(/C=N/c1sc2c(c1C#N)CCCCC2)CC	20.6µM	.	.	.	?	.
CN(C(=O)c1cccc(S(=O)(=O)NCc2ccccc2)c1)C1CCCCC1	?	.	.	.	?	.
CCCCN1C(=N)N([C@@H](C)CN2CCC[C@H]2CN2C(N)=NC[C@@H]2Cc2ccccc2)C[C@H]1Cc1ccccc1	?	.	.	.	?	.
CCC1=C(OC(=O)c2ccccc2)C(C)(C)C(c2ccccc2)OC1=O (stereo unspecified)	23µM	.	.	.	?	.
Cc1oc2c(CN3CCC(C)CC3)c(O)ccc2c(=O)c1-c1ccccc1	.	.	.	/	.	.
Cc1ccc(NC(=O)C2CCCN(c3cnccn3)C2)cc1Cl (stereo unspecified)	23µM	.	.	/	?	/
CCCNc1nc2c(c(=O)n(C)c(=O)n2C)n1Cc1cccc(C)c1	5.8µM	.	?	.	7.31µM	.
COc1ccccc1NC(=O)CSc1nc2ccccc2c2nc(-c3ccccc3)nn12	.	.	.	.	.	?
O=C(CN1C(=O)c2cccnc2Oc2ccc(Cl)cc21)NCCCN1CCCCC1	.	.	.	/	.	/
COC(=O)c1cnc(Nc2nc(CN)cs2)nc1C(F)(F)F	?	.	.	.	.	.
CCOc1ccc(NC(=O)Cn2c(=O)oc3cc(Cl)ccc32)cc1	?	.	.	/	?	.
CC(C)C(=O)C1=Cc2cc([N+](=O)[O-])ccc2OC1N1CCOCC1 (stereo unspecified)	26µM	.	.	/	?	.
CCCCOc1ccc(C(=O)Nc2ccc3c(c2)CCCN3S(=O)(=O)c2ccc(C)cc2)cc1	?	.	?	.	?	.
COc1ccc(OC)c(-c2ccnc(-n3ncc(C(=O)N(C)CCO)c3C3CC3)n2)c1	.	/	/	/	.	.
Cc1nc(-c2ccc(S(=O)(=O)N3CCN(C(c4ccccc4)c4ccccc4)CC3)s2)cs1	?	.	.	.	?	.
Cc1cccnc1NC(=O)c1cc2ccccc2oc1=O	?	.	.	.	.	.
COc1ccc(-c2oc3c(c2C(=O)OCCCO)C(OCCO)CCC3)cc1 (stereo unspecified)	.	/	/	.	.	.
CCOC(=O)c1[nH]c(C)c(C(=O)NCc2ccccn2)c1C	.	.	.	.	.	.
COc1cc2[nH]c(=O)n3nc(-c4ccccc4)nc3c2cc1OC	21µM	.	.	?	23µM	.
O=C(CSc1cn(CCNC(=O)c2cccc(C(F)(F)F)c2)c2ccccc12)Nc1ccc2c(c1)OCCO2	?	.	?	.	23µM	/
CC(=O)c1cccc(CN2CCC(CO)(CCCc3ccccc3)CC2)c1	23.1µM	.	.	/	?	.
SMILES	TDP1 cell noCPT	HepG2 tox	TGFb inhibitor	ATXN2 expr inh	TDP1 cell CPT	ATXN viability
CCc1ccc(-n2nc(CO)c(C(=O)NC(C)c3ccc(Cl)cc3)n2)cc1 (stereo unspecified)	.	.	?	/	.	/
Cc1ccc(OC(C)C(=O)Nc2nonc2-c2ccc(Br)cc2)cc1C (stereo unspecified)	18µM	.	?	?	?	?
Cc1sc2nc(C3CC3)nc(N3CCN(C(=O)c4ccccc4F)CC3)c2c1C	?	.	?	.	?	.
Cc1ccc(C)c(N2CCN(C(=S)NC3CCCCC3)CC2)c1	.	.	.	.	.	.
CCOc1cc(S(=O)(=O)NC2CCCC2)ccc1Cl	.	.	?	.	.	.
CCOC(=O)c1cc2c(ccn2C)n1CC(=O)N(Cc1ccccc1)c1ccc(F)cc1	.	.	.	.	.	.
CN(C)c1ccc(CNC(=O)CCCN2C(=O)CCn3nc(-c4cccn4C)cc32)cc1	.	.	.	.	.	.
COCCN(C(=O)CCSc1ccc(F)cc1)c1c(N)n(Cc2ccccc2)c(=O)[nH]c1=O	.	.	.	.	.	.
CCC(C)NC(=O)c1ccc(CSCc2ccc(Cl)cc2)o1 (stereo unspecified)	25.9µM	.	.	?	.	.
CN(c1ccc(-c2csc(NC(=O)CCCc3nc4ccccc4c(=O)[nH]3)n2)cc1)S(C)(=O)=O	8.2µM	.	.	/	21µM	.
Cc1ccc(/C=N/NC(=O)c2cc(-c3ccncc3)nc3ccccc23)o1	2.59µM	.	?	.	2.91µM	.
CCCCc1ccc(/C(C)=N/Nc2cc(N3CCOCC3)nc(C)n2)cc1	23µM	.	?	/	?	/
CCCNC(=O)C1(C)CCCN(Cc2ccc(-c3ccccc3)cc2)C1 (stereo unspecified)	5.8µM	.	.	.	6.5µM	?
COc1ccc(-n2cc3c(c2-c2cccc(Br)c2)c(=O)n(C)c(=O)n3C)cc1OC	13µM	.	.	.	21µM	.
Cc1ccc(-c2oc3ccccc3c(=O)c2O)cc1	16µM	.	.	?	26µM	?
COc1ccc(NS(=O)(=O)c2ccc(NC(=O)Cc3cccs3)cc2)cc1	15µM	.	?	.	?	.
Cc1ccc(/C=C/c2onc(C)c2S(=O)(=O)N2CCC(C(=O)Nc3cccc(C#N)c3)CC2)cc1	3.7µM	.	.	.	3.3µM	.
O=C1c2ccc([N+](=O)[O-])cc2NC(c2ccco2)N1/N=C/c1ccco1 (stereo unspecified)	18µM	.	.	.	.	.
Cc1cc(OCC(=O)Nc2cc(-c3nn4c(C)nnc4s3)ccc2C)ccc1Cl	?	.	.	.	4.1µM	.
